About 3,000 (0.83%) of roughly 360,000 compounds were called active. This excerpt belongs to a sample that is enriched for actives. Values without a mark were called inactive. Rule as the data show it: active = inhibition above about 50%; inactive = the rest.

The target in this test is DNA (cytosine-5)-methyltransferase 1 (Homo sapiens) (UniProt P26358). The test can be described thus: human DNMT1 methyltransferase inhibitors, primary screen, biochemical, molecular beacon, fluorescence, HinP1I cleavage, uHTS (AID 588458). The note with it: at 10 µM, active compounds read high.
Sequence of DNA (cytosine-5)-methyltransferase 1 (Homo sapiens) (P26358 504-1616 limits assumed): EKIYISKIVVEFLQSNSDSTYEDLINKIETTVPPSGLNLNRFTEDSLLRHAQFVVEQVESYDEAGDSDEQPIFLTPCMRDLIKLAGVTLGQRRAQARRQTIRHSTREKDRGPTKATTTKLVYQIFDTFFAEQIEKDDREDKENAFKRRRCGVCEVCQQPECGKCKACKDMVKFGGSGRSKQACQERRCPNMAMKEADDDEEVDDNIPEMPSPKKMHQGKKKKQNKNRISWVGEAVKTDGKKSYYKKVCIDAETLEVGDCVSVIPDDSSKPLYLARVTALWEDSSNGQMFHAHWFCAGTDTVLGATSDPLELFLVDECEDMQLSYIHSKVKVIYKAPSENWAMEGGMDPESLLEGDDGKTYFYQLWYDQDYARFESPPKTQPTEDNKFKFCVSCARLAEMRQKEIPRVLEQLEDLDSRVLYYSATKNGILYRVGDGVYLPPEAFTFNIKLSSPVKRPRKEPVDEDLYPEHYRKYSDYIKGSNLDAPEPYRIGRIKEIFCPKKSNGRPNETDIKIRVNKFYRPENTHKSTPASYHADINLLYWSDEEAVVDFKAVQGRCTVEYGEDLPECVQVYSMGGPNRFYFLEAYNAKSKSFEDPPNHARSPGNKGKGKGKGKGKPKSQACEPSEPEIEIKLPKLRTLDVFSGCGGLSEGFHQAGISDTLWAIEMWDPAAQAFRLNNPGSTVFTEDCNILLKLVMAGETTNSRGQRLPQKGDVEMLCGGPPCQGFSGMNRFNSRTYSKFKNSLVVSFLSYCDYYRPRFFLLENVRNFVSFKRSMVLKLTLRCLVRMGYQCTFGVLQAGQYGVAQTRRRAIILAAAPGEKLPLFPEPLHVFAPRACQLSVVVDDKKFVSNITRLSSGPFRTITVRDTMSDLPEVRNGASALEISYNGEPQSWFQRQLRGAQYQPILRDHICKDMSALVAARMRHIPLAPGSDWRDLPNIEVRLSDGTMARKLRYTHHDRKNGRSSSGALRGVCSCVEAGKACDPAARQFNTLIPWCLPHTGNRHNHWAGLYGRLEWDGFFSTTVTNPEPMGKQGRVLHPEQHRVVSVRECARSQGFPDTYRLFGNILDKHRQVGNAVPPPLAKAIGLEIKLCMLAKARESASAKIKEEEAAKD
On to `Oc1c(C(c2ccco2)N2CCC3(CC2)OCCO3)sc2ncnn12` (stereo not given), for which the inhibition (reported as % activation of signal) was 84.4% (active).

Regarding `O=C(Nc1ccc(N2CCN(C(=O)C3CC3)CC2)cc1)c1cccs1`, the inhibition (reported as % activation of signal) is -1.58%.

Regarding `COc1ccc(C)cc1NC(=O)CCCN1C(=O)NC(C)(C)C1=O`, the inhibition (reported as % activation of signal) is 2.66%.

Take `CCOC(=O)c1sc(=NC(=O)/C=C/c2cccs2)n(C)c1C`: the inhibition (reported as % activation of signal) was 10.1%.

Consider `C=CC1=C(C(=O)O)N2C(=O)[C@@H](NC(=O)/C(=N\OCC(=O)O)c3csc(N)n3)[C@H]2SC1`, for which the inhibition (reported as % activation of signal) is 81.2% (active).

For `O=C(COc1ccc([N+](=O)[O-])cc1)Nc1cccc(C(=O)Nc2ccccc2C(=O)O)c1`, the inhibition (reported as % activation of signal) is -0.08%.

`CC(C)N=C1CCCC1C(=S)SSC(=S)C1CCCC1=NC(C)C` (stereo not given): the inhibition (reported as % activation of signal) was -10.8%.

As to `CCOC(=O)C(NC(=O)CC(C)C)(Nc1sc2c(c1C(N)=O)CCCC2)C(F)(F)F` (stereo not given), the inhibition (reported as % activation of signal) was 85.2% (active).

For `O=C(CN1CCCSc2ccccc21)N1CCN(S(=O)(=O)c2ccccc2)CC1`, the inhibition (reported as % activation of signal) was -0.81%.

With `O=C(c1cccnc1)N(c1cc2sc(=O)oc2c2ccccc12)S(=O)(=O)c1ccccc1`, the inhibition (reported as % activation of signal) is -12.2%.

On to `Cc1cc(C)cc(OCC(=O)Nc2ccc(N3CCOCC3)cc2N2CCOCC2)c1`, for which the inhibition (reported as % activation of signal) is -5.22%.

Consider `CCOC(=O)c1ccn(S(=O)(=O)c2ccc(C)cc2)c1-c1ccccc1`, for which the inhibition (reported as % activation of signal) was 0.08%.

In the case of `COC(=O)c1ccc(C2NC(=O)NC(C)=C2C(=O)N(C)C)cc1` (stereo not given), the inhibition (reported as % activation of signal) was 0.97%.

Regarding `CCCn1nnnc1NCc1ccc(CC)cc1`, the inhibition (reported as % activation of signal) was 0.45%.

Take `O=C1CSC(=S)N1/N=C/c1ccc(O)c([N+](=O)[O-])c1`: the inhibition (reported as % activation of signal) was 76.8% (active).

As for `COc1ccc(CC(=O)Nc2ccc(-c3nnc(-c4ccc(C)cc4)o3)cc2)cc1`, the inhibition (reported as % activation of signal) was 58.3% (active).

Take `O=C(COc1ccc(Cl)cc1)Nc1ccccc1CO`: the inhibition (reported as % activation of signal) was 0.96%.

In the case of `CC1(C)Cc2nc3sc4c(SCC(=O)NC(c5ccccc5)c5ccccc5)ncnc4c3cc2CO1`, the inhibition (reported as % activation of signal) is 50% (active).

Consider `CSC1=NC2(C)CCCCC2C12C=CC(=O)C=C2` (stereo not given), for which the inhibition (reported as % activation of signal) is -0.69%.

`O=c1[nH]c(/C=C\c2cccc(C(F)(F)F)c2)nc(O)c1[N+](=O)[O-]`: the inhibition (reported as % activation of signal) is 4.66%.

For the compound `CCOC(=O)c1sc(N(Cc2ccccc2)C(=O)CN2C(=O)CN(C)C2=O)nc1C`, the inhibition (reported as % activation of signal) is -3.6%.

Regarding `O=C1CSc2ccc(S(=O)(=O)NCc3ccccc3)cc2N1`, the inhibition (reported as % activation of signal) is -1.62%.

Regarding `COc1cc2c(cc1OC)C(Cc1cc(OC)c(OC)cc1[N+](=O)[O-])=NCC2`, the inhibition (reported as % activation of signal) is -13.1%.

For the compound `COc1ccc(OCC(=O)NNC(=O)c2ccc(-c3ccccc3)cc2)cc1`, the inhibition (reported as % activation of signal) was 59.6% (active).

As for `COc1ccccc1N(CC(=O)Nc1ccc(C(F)(F)F)cc1)S(C)(=O)=O`, the inhibition (reported as % activation of signal) is 7.89%.

For `CCOc1ccccc1C1NC(=O)NC(C)=C1C(=O)OCc1ccco1` (stereo not given), the inhibition (reported as % activation of signal) is -2.52%.

Turning to `NC(CSC1(c2ccccc2)c2ccccc2-c2ccccc21)C(=O)O` (stereo not given), the inhibition (reported as % activation of signal) is 38.3%.

For `O=C(Nc1cccc(-c2nc3ccccc3[nH]2)c1)c1ccc(C(=O)Nc2cccc(-c3nc4ccccc4[nH]3)c2)cc1`, the inhibition (reported as % activation of signal) is 56.8% (active).

Turning to `COc1ccc(N2C(=O)CNC2=S)cc1`, the inhibition (reported as % activation of signal) is 0.19%.

Regarding `CCCCc1ccc(S(=O)(=O)NC(=O)C2(C)CCN2C(=O)c2ccccc2)cc1` (stereo not given), the inhibition (reported as % activation of signal) is -0.05%.

Regarding `COC(=O)C(NC(C)=O)(Nc1nc2c(s1)CCCC2)C(F)(F)F` (stereo not given), the inhibition (reported as % activation of signal) is 0.31%.

As to `COc1ccc(CCNC(=O)CC2SC(=Nc3cc(C)cc(C)c3)NC2=O)cc1OC` (stereo not given), the inhibition (reported as % activation of signal) was 1.89%.

Regarding `COc1ccc(Cl)cc1NC(=O)COC(=O)c1ccc(Br)o1`, the inhibition (reported as % activation of signal) was -6%.

In the case of `Cc1cc(NC(=O)C(C)SCC(=O)Nc2cccc(S(=O)(=O)N3CCCCCC3)c2)no1` (stereo not given), the inhibition (reported as % activation of signal) is 3.04%.

Take `O=C(CCN1C(=O)C2C3CCC(C3)C2C1=O)Nc1ccc(Cl)cc1Cl` (stereo not given): the inhibition (reported as % activation of signal) is -0.32%.

As to `O=C(CCN1C(=O)C2C3C=CC(C3)C2C1=O)Oc1ccc2ccccc2c1` (stereo not given), the inhibition (reported as % activation of signal) is -3.47%.

`CCN(CC(=O)Nc1ccc(OC)cc1)C(=O)c1ccc(=O)n(Cc2ccccc2)n1`: the inhibition (reported as % activation of signal) was 4.56%.

Take `COc1ccc(S(=O)(=O)N2CCC(C(=O)NCCC(=O)Nc3ccccc3OC)CC2)cc1`: the inhibition (reported as % activation of signal) was 3.13%.

`COc1ccc(S(=O)(=O)N2CCOC2CNC(=O)C(=O)NCc2ccncc2)cc1OC` (stereo not given): the inhibition (reported as % activation of signal) is -1.09%.

For `Cc1ccc(/C=C/C(=O)Nc2cc(S(=O)(=O)N3CCCCCC3)ccc2OCC(F)(F)F)o1`, the inhibition (reported as % activation of signal) was -10.7%.

Turning to `CC(C)CCSc1ncnc2c1oc1nc3c(cc12)COC(C)(C)C3`, the inhibition (reported as % activation of signal) is 0.16%.

Regarding `CCCC(C(=O)NCc1ccco1)N(C(=O)CNS(=O)(=O)c1ccccc1)C1CCCC1` (stereo not given), the inhibition (reported as % activation of signal) was 0.13%.

Turning to `CC(C)N(C(=O)CSc1nnc(NC2CC2)s1)c1ccccc1`, the inhibition (reported as % activation of signal) was -1.85%.

As for `OCC(O)C1OCOC(C(O)CO)C1O` (stereo not given), the inhibition (reported as % activation of signal) is -1.63%.

As for `O=S(=O)(Nc1n[nH]c(C(F)(F)F)n1)c1ccccc1`, the inhibition (reported as % activation of signal) is -0.37%.

The values are drawn from PubChem BioAssay AID588458 (Sanford-Burnham Center for Chemical Genomics, 2011).
